Test results reported in PubChem BioAssay (Tox21).
Results filed as inconclusive are left out. Activity calls are given as the source filed them. Unless noted, calls follow the shape of the dose curve; as a rule, active = well fitted curve in the direction sought with a large enough effect in the repeat runs; inconclusive = weak or mixed curves; inactive = no such curve, though single readings can be large; an effect the other way counts as inactive or inconclusive.

Tests used:
[1] = biological target: Progesterone receptor (Homo sapiens) (UniProt P06401); assay: qHTS assay to identify small molecule agonists of the progesterone receptor (PR) signaling pathway (AID 1346784; calls by dose curve; also: nearly all actives have a fitted effect of over 30% in size)
Procedure, shortened: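 Agonist qHTS: compounds pinned onto 3,000 PR-UAS-bla HEK 293T cells per well in charcoal-stripped serum medium, 16hr at 37C, then beta-lactamase activity measured by LiveBLAzer FRET fluorescence after 2 hours at room temperature.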

[2] = qHTS assay to identify small molecule antagonists of the TGF-beta/Smad signaling pathway - cell viability counter screen (AID 1346824); also: nearly all actives have a fitted effect of over 50% in size
Procedure, shortened: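 Cytotoxicity counter-screen run in the same wells as the beta-lactamase Smad reporter read: CellTiter-Glo luminescence after 30 min at room temperature. HEK 293T SBE-bla cells had 5 hr compound exposure at 37 C with TGF-beta1 (0.25 ng/mL stock).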

[3] = qHTS assay to identify small molecule agonists of the TGF-beta/Smad signaling pathway - cell viability counter screen (AID 1346829); also: top concentration of the series differs between compounds; nearly all actives have a fitted effect of over 45% in size
Procedure, shortened: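 After overnight seating at 37 C and 5% CO2, reporter cells got compounds for 5 hr and FRET substrate for 2 hr; cell viability then came from CellTiter-Glo luminescence.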

[4] = qHTS assay to identify small molecule agonists of the TGF-beta/Smad signaling pathway (AID 1346859; active = well fitted activation curve with a large enough effect in the signal ratio in the repeat runs, not every such curve was filed as active; the % refers to the signal ratio; also: series mostly up to about 77 µM)
Procedure, shortened: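 Fluorescence (ex 405 nm; em 460 and 530 nm) was read 2 h after LiveBLAzer FRET substrate at RT. The preceding compound treatment of overnight-plated SBE-bla HEK293T cells lasted 5 h at 37 C.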

[5] = biological target: Thyrotropin-releasing hormone receptor (Homo sapiens) (UniProt P34981); assay: qHTS assay to identify small molecule antagonists of the thyrotropin-releasing hormone receptor (TRHR) signaling pathway (AID 1346877; active = well fitted inhibition curve with a large enough effect in the repeat runs, not every such curve was filed as active; also: series mostly up to about 51 µM)
Procedure, shortened: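 Human TRHR in HEK293 cells; inhibition of the intracellular calcium rise triggered by 1 nM TRH was followed by fluorescence over 3 min. Compounds were run at 15 concentrations, three replicates each.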

[6] = biological target: Thyrotropin-releasing hormone receptor (Homo sapiens) (UniProt P34981); assay: qHTS assay to identify small molecule agonists of the thyrotropin-releasing hormone receptor (TRHR) signaling pathway (AID 1346891; calls by dose curve; also: series mostly up to about 58 µM)
Procedure, shortened: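 Agonist-mode intracellular calcium readout: kinetic fluorescence over 3 min at 1 s intervals after compound addition to TRHR-HEK293 cells (18 h seeded, 2 h dye-loaded at 37 C). Fifteen concentrations, triplicates.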

[7] = Human pregnane X receptor (PXR) small molecule agonists, qHTS cell viability counter screen (AID 1346977); also: nearly all actives have a fitted effect of over 50% in size; also: potency is read from the fitted curve at half-maximal effect
Procedure, shortened: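 Same-well viability read: CellTiter-Fluor added after 23 hr compound exposure, fluorescence measured 1 hr later. Cells were PXR-Luc HepG2 seeded at 2,000/well in 5% charcoal-stripped FBS medium, rested 5 hr before dosing at 37 C.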

[8] = Caspase-3/7 induction in HepG2 cells by small molecules, qHTS assay (AID 1346978); also: nearly all actives have a fitted effect of over 15% in size
Procedure, shortened: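 Caspase-3/7 induction was measured by Caspase-Glo 3/7 luminescence (30 min, room temperature) after a 17 hr compound exposure of wild-type HepG2 cells seeded at 2,000 per well and pre-incubated 5 hr.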

[9] = Caspase-3/7 induction in CHO-K1 cells by small molecules, qHTS cell viability counter screen (AID 1346979); also: nearly all actives have a fitted effect of over 35% in size; also: potency is read from the fitted curve at half-maximal effect
Procedure, shortened: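 Cytotoxicity counter screen: CellTiter-Fluor added to compound-treated wild-type CHO-K1 cells at 16 h (37C, 5% CO2), fluorescence measured 1 h later; same wells as caspase-3/7 measurement.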

[10] = Caspase-3/7 induction in CHO-K1 cells by small molecules, qHTS assay (AID 1346980); also: nearly all actives have a fitted effect of over 15% in size
Procedure, shortened: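 Luminescent Caspase-Glo 3/7 read (30min, room temperature) quantified apoptosis induction. Cells were wild-type CHO-K1, treated with compound for 17hr at 37 C and 5% CO2.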

[11] = Caspase-3/7 induction in HepG2 cells by small molecules, qHTS cell viability counter screen (AID 1346981); also: series mostly up to about 92 µM; nearly all actives have a fitted effect of over 30% in size
Procedure, shortened: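 The parent HepG2 line is plated at 2,000 cells per well and rested 5 hr before compound pinning from DMSO stocks. Following a 16-hr treatment at 37 C, a fluorogenic live-cell substrate (CellTiter-Fluor) reports viability after 1 hr.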

[12] = biological target: Nuclear receptor subfamily 1 group I member 2 (Homo sapiens) (UniProt O75469); assay: Human pregnane X receptor (PXR) small molecule agonists, qHTS assay (AID 1346982); also: nearly all actives have a fitted effect of over 35% in size; also: potency is read from the fitted curve at half-maximal effect
Procedure, shortened: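 After plating in 5% charcoal-stripped FBS and a 5 hr rest, PXR-Luc HepG2 cells received compounds in DMSO. Following 24 hr at 37 C, ONE-Glo was added and light output read.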

[13] = biological target: Acetylcholinesterase (Homo sapiens) (UniProt P22303); assay: Acetylcholinesterase (AChE) small molecule antagonists: colormetric cell-based qHTS assay (AID 1347395; calls by dose curve; also: nearly all actives have a fitted effect of over 30% in size)
Procedure, shortened: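 Colorimetric readout: DTNB quantifies thiocholine from acetylthiocholine hydrolysed by endogenous AChE of SH-SY5Y cells (2,000/well, plated overnight). Compound pretreatment 30 min, substrate incubation 90 min, both 37 C.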

[14] = qHTS assay to identify small molecule agonists of the estrogen receptor alpha (ER-alpha) signaling pathway in the presence of an antagonist - cell viability counter screen (AID 1259386);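 also: series mostly up to about 92 µM; cells exposed to compounds for 22 h at 37 °C before the viability read; nearly all actives have a fitted effect of over 30% in size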
Procedure, shortened: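 Steps: 5-day stripped-FBS culture; seed and incubate 24hr; add ICI-182,780 (10.0nM final); pin 15-point compound titration; incubate 22hr at 37C; add CellTiter-Fluor at 21hr; read fluorescence.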

[15] = biological target: Progesterone receptor (Homo sapiens) (UniProt P06401); assay: qHTS assay to identify small molecule antagonists of the progesterone receptor (PR) signaling pathway (AID 1346795; active = well fitted inhibition curve with a large enough effect in the signal ratio in the repeat runs, not every such curve was filed as active; the % refers to the signal ratio)
Procedure, shortened: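 Antagonist mode with agonist R5020 at 1 nM final and 16 hr incubation at 37C. Reporter was beta-lactamase driven by UAS in HEK293T (PR-UAS-bla), 2% charcoal-stripped serum; signal from LiveBLAzer FRET substrate, 2 hr at room temperature.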

[16] = qHTS assay to identify small molecule antagonists of the progesterone receptor (PR) signaling pathway - cell viability counter screen (AID 1346798); also: series mostly up to about 92 µM; nearly all actives have a fitted effect of over 50% in size
Procedure, shortened: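 Cytotoxicity read as CellTiter-Glo luminescence (30 min, room temperature) in the same wells as the beta-lactamase readout. HEK293T PR-UAS-bla cells in charcoal-stripped 2% FBS received compound and R5020, then 16 h at 37C, 5% CO2.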

[17] = qHTS assay to identify small molecule agonists of the progesterone receptor (PR) signaling pathway - cell viability counter screen (AID 1346799; calls by dose curve; also: nearly all actives have a fitted effect of over 45% in size)
Procedure, shortened: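 Cytotoxicity measured by CellTiter-Glo luminescence (30 min, RT) in the same wells as the PR beta-lactamase agonist read. Those HEK293T cells had 16 h compound treatment at 37 C in 2% charcoal-stripped FBS medium.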

[18] = biological target: Nuclear receptor subfamily 1 group I member 2 (Rattus norvegicus) (UniProt Q9R1A7); assay: Rat pregnane X receptor (rPXR) activation by small molecules, qHTS assay (AID 1346983); settings: rPXR luciferase reporter cells, One-Glo luminescence, 24 h; max activation: active compounds read high; also: nearly all actives have a fitted effect of over 20% in size
Procedure, shortened: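 Luminescent readout (One-Glo luciferase, 30 min room temperature) followed 24 hr compound treatment at 37 C of rPXR cells plated 2,000 per well and preincubated 5hr; qHTS format with compounds delivered in DMSO.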

[19] = biological target: Nuclear receptor subfamily 1 group I member 2 (Homo sapiens) (UniProt O75469); assay: CYP3A4 induction through human pregnane X receptor (PXR) by small molecules, qHTS assay (AID 1346984); also: nearly all actives have a fitted effect of over 40% in size; also: potency is read from the fitted curve at half-maximal effect
Procedure, shortened: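 Human PXR activation is tracked via CYP3A4 promoter-luciferase in DPX-2 (HepG2) cells. Compounds treat cells for 24hr at 37C, and luminescence is read after One-Glo.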

[20] = biological target: Nuclear receptor subfamily 1 group I member 2 (Homo sapiens) (UniProt O75469); assay: Human pregnane X receptor (PXR) activation by small molecules, qHTS assay (AID 1346985); also: nearly all actives have a fitted effect of over 40% in size; also: potency is read from the fitted curve at half-maximal effect
Procedure, shortened: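 DPX-2 cells (HepG2 co-transfected with a PXR response element and a CYP3A4-promoter luciferase construct) were seeded at 2,000 per well, rested 5 hr at 37C, then exposed to DMSO-dissolved compounds for 24 hr. Activation was read as luciferase luminescence.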
% is scaled to controls: 0 for no effect and ±100 for the full control effect.

Nuclear receptor subfamily 1 group I member 2 (Rattus norvegicus), sequence (Q9R1A7 whole entry, looked up): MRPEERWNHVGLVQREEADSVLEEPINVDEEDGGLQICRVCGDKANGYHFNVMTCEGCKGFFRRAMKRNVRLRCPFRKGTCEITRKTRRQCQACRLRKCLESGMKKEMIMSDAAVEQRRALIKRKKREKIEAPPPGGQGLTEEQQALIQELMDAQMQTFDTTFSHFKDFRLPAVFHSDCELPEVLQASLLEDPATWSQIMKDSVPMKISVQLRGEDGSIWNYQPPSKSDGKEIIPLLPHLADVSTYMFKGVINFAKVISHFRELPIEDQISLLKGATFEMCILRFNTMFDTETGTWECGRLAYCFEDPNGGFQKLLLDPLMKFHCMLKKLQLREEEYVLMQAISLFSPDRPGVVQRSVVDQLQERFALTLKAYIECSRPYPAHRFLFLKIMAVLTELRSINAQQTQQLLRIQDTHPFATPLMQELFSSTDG
Nuclear receptor subfamily 1 group I member 2 (Homo sapiens), sequence (O75469 whole entry, looked up): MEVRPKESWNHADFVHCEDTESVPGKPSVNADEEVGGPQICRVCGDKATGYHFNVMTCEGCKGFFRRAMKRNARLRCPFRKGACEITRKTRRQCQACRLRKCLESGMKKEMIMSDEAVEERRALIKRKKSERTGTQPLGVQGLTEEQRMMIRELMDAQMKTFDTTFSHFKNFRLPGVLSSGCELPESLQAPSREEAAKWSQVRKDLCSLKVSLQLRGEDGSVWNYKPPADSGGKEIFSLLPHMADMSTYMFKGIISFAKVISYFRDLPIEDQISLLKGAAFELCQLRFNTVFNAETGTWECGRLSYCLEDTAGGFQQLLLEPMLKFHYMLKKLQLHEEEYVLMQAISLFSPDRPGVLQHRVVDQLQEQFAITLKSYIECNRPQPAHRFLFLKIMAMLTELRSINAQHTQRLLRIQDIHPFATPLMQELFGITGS
Acetylcholinesterase (Homo sapiens), sequence (P22303 whole entry, looked up): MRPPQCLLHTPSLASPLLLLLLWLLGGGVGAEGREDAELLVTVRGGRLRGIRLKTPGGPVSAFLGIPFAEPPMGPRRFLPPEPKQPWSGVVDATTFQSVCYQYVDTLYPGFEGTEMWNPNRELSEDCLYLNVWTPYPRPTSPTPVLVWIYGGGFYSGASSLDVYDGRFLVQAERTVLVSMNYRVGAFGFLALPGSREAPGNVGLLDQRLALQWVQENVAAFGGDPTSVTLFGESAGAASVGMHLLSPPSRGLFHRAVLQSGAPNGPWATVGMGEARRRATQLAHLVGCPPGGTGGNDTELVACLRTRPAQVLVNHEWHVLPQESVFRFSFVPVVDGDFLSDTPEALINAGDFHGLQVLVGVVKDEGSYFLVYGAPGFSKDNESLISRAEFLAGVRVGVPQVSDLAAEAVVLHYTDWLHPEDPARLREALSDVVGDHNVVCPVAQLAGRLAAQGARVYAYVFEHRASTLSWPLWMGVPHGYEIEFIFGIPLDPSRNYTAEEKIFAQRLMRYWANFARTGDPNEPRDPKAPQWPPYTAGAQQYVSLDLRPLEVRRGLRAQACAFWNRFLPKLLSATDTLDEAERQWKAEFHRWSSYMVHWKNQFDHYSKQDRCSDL
Progesterone receptor (Homo sapiens), sequence (P06401 whole entry, looked up): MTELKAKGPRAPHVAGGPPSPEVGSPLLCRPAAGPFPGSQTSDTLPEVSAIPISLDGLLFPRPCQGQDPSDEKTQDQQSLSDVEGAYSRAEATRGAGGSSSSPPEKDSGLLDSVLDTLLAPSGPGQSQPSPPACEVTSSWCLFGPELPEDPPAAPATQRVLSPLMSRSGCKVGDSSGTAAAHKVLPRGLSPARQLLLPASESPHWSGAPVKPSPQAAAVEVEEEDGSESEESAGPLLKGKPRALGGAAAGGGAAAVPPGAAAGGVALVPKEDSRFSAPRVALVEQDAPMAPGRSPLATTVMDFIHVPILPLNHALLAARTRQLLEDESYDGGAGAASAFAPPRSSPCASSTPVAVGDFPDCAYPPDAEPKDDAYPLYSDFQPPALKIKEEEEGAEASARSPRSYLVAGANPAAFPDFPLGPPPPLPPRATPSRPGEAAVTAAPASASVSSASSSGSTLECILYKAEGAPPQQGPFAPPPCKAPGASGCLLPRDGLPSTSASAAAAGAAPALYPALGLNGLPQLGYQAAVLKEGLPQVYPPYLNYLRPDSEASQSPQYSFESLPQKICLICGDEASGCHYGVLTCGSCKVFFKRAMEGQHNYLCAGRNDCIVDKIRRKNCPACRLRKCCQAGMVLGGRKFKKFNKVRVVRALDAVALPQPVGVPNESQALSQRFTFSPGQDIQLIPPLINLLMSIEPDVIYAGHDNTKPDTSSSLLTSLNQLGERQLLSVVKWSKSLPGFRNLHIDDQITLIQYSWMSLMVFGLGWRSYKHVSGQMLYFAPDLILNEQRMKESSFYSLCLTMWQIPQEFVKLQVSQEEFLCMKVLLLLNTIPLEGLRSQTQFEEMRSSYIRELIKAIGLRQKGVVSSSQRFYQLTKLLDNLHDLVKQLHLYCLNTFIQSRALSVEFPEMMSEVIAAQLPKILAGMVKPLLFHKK
Thyrotropin-releasing hormone receptor (Homo sapiens), sequence (P34981 whole entry, looked up): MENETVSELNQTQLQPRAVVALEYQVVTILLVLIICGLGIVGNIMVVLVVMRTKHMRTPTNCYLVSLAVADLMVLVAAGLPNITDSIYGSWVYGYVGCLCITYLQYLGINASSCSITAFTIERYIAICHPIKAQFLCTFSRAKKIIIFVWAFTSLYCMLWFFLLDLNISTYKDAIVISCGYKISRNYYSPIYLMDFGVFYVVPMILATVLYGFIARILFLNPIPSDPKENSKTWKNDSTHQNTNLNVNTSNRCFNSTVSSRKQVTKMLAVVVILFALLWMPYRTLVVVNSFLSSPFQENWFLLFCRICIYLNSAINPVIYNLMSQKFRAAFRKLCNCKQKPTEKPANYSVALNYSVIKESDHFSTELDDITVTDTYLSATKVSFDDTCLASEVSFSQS

CC(CC(C#N)(c1ccccc1)c1ccccc1)N(C)C (stereo unspecified)
inactive: Potency [1] | Potency [2] | outcome [3] | outcome [4] | outcome [5] | outcome [6] | Potency [8] | Potency [9] | Potency [10] | Potency [11] | Potency [12] | Potency [13]
active: Potency [7] 48.3 µM

COC(C)(C)C
inactive: Potency [14] | Potency [15] | Potency [16] | Potency [2] | outcome [3] | outcome [4] | Potency [7] | Potency [8] | Potency [9] | Potency [10] | Potency [11] | Potency [12] | Potency [13]

O=C(Nc1ccccc1)N(Cc1ccc(Cl)cc1)C1CCCC1
inactive: Potency [1] | Potency [16] | Potency [2] | outcome [3] | outcome [4] | outcome [5] | outcome [6] | Potency [8] | Potency [10] | Potency [13]
active: Potency [12] 6.11 µM

COc1cccc(C(=O)NN(C(=O)c2cc(C)cc(C)c2)C(C)(C)C)c1C
inactive: Potency [1] | Potency [15] | Potency [17] | Potency [2] | outcome [3] | outcome [4] | outcome [5] | outcome [6] | Potency [8] | Potency [10] | Potency [12] | Potency [13]
active: Potency [9] 61.1 µM

C#C[C@]1(O)C=C[C@H]2[C@@H]3CCC4=CC(=O)CC[C@@H]4[C@H]3CC[C@@]21CC
active: Potency [12] 29.8 µM
inactive: Potency [14] | Potency [15] | Potency [2] | outcome [3] | outcome [4] | outcome [5] | outcome [6] | Potency [7] | Potency [8] | Potency [10] | Potency [11] | max activation [18] -1.56% | Potency [19] | Potency [20] | Potency [13]

O=[N+]([O-])c1cccc2c([N+](=O)[O-])cccc12
inactive: Potency [14] | Potency [15] | Potency [2] | outcome [3] | outcome [4] | outcome [5] | outcome [6] | Potency [7] | Potency [8] | Potency [9] | Potency [10] | Potency [11] | Potency [12] | Potency [13]

O=C(CCCN1CCC(n2c(=O)[nH]c3ccccc32)CC1)c1ccc(F)cc1
inactive: Potency [14] | Potency [1] | Potency [2] | outcome [3] | outcome [4] | Potency [8] | Potency [9] | Potency [10] | Potency [11] | max activation [18] -1.58% | Potency [19] | Potency [20] | Potency [13]
active: Potency [12] 13.3 µM

CCN(CC)CCOC(=O)C(C)(c1ccccc1)c1ccccc1
inactive: Potency [1] | Potency [15] | Potency [16] | Potency [17] | Potency [2] | outcome [3] | outcome [4] | outcome [5] | outcome [6] | Potency [9] | Potency [10] | Potency [11] | max activation [18] 7.07% | Potency [13]
active: Potency [12] 13.3 µM | Potency [19] 7.94 µM | Potency [20] 8.91 µM

N#CC(Cl)(Cl)Cl
inactive: Potency [14] | Potency [16] | Potency [17] | Potency [2] | outcome [3] | outcome [4] | Potency [7] | Potency [8] | Potency [9] | Potency [10] | Potency [11] | Potency [12] | Potency [13]

CCCCCCBr
inactive: Potency [14] | Potency [16] | Potency [17] | Potency [2] | outcome [3] | outcome [4] | Potency [7] | Potency [8] | Potency [9] | Potency [10] | Potency [11]

CC1(C)C(=O)NC(=O)NC1=O
inactive: Potency [14] | Potency [1] | Potency [2] | outcome [3] | outcome [4] | outcome [5] | outcome [6] | Potency [7] | Potency [8] | Potency [9] | Potency [10] | Potency [11] | Potency [12] | Potency [13]

Cc1nnc2n1-c1sc(CCC(=O)N3CCOCC3)cc1C(c1ccccc1Cl)=NC2
inactive: Potency [14] | Potency [15] | Potency [16] | Potency [17] | Potency [2] | outcome [3] | Potency [7] | Potency [8] | Potency [9] | Potency [10] | Potency [11] | Potency [12] | Potency [13]

COC(=O)C(c1ccccc1)C1CCCCN1 (stereo unspecified)
inactive: Potency [14] | Potency [1] | Potency [17] | outcome [3] | outcome [4] | outcome [5] | outcome [6] | Potency [9] | Potency [10] | Potency [11] | Potency [12] | max activation [18] -3.29% | Potency [19] | Potency [20] | Potency [13]

CCOP(=S)(OCC)Oc1nc(Cl)n(C(C)C)n1
inactive: Potency [14] | Potency [15] | Potency [16] | outcome [3] | outcome [4] | outcome [5] | outcome [6] | Potency [7] | Potency [8] | Potency [9] | Potency [10] | Potency [11]
active: Potency [12] 6.86 µM

C[C@]1(O)CC[C@H]2[C@@H]3CCC4=CC(=O)CC[C@]4(C)[C@@]3(F)[C@@H](O)C[C@@]21C
active: Potency [12] 48.9 µM
inactive: Potency [14] | Potency [16] | outcome [3] | outcome [4] | Potency [7] | Potency [8] | Potency [9] | Potency [10] | Potency [11] | Potency [13]

CC1=C(C(=O)Nc2ccccc2)S(=O)(=O)CCO1
inactive: Potency [1] | Potency [2] | outcome [3] | outcome [4] | Potency [8] | Potency [10] | Potency [12] | Potency [13]
active: Potency [9] 61.1 µM

CCNc1nc(NC(C)C)nc(OC)n1
active: Potency [12] 27.3 µM
inactive: Potency [14] | Potency [16] | Potency [17] | Potency [2] | outcome [3] | outcome [4] | outcome [5] | outcome [6] | Potency [7] | Potency [8] | Potency [9] | Potency [10] | Potency [11] | Potency [13]

Clc1cccc(N2CCNCC2)c1
inactive: Potency [1] | Potency [15] | outcome [3] | outcome [4] | Potency [7] | Potency [8] | Potency [9] | Potency [10] | Potency [11] | Potency [12] | Potency [13]
